Source: ChEMBL document CHEMBL3988442, “University of Dundee, Small-Polar-MMV Screening Library” (2021)
The campaign covered roughly 48,000 compounds. About 13,000 (27%) showed an effect of 50% or more. Some of the results follow.

Each molecule was assayed on Wolbachia pipientis (assay: Anti-Wolbachia Cell-Based Screen). Details: 5 µM.
Type: functional
Parameters: scale not given: in the data most compounds retested in dose-response had high values

Compound	Percent Effect [%]
COc1cc(-c2n[nH]c(CO)n2)cc(OC)c1OC	101.2
O=C(c1ccc(-n2cc(Br)cn2)cc1)N1CCN(c2cnccn2)CC1	12.88
O=C(Nc1cccnc1)[C@H]1CN(Cc2ccccn2)C[C@H]2OCC[C@@H]12.O=C(O)C(F)(F)F.O=C(O)C(F)(F)F	-14.96
O=C(Cn1cc(I)cn1)N1CCNC1=O	104.2
CN(CCc1ccc2c(c1)CCO2)C1CCS(=O)(=O)CC1	-8.2
COc1ccc(-c2nc(CN3CCCC3Cn3cccn3)no2)cc1 (centres undefined)	1.848
Cn1c(Cn2ccnc2)nnc1C1CCN(C(=O)c2ccccn2)CC1	107.7
Cc1cnc(NC2CCc3c(ccc(=O)n3CC3CC3)C2)nc1 (centres undefined)	-5.786
COc1cc(CN(C)C(=O)NCc2cccc3c2OCO3)ccc1SC	-31.12
CC(O)CC(C)(C)CNS(=O)(=O)c1cccc(Cl)c1C#N (centres undefined)	-3.91
CC(C)c1cc(C(=O)NCC2CCCN(C(C)C)C2)n(C)n1.Cl (centres undefined)	153.6
COCc1nc(C(=O)NS(=O)(=O)c2cc(F)ccc2F)cs1	4.131
Cc1ccc(C2(CN3CCN(Cc4cn(C)nc4C)CC3)CC2)cc1.Cl	115.4
Cc1cccc(NC(=O)N2CCOCC(CN(C)C)C2)c1C (centres undefined)	-12.45
COCCNC(=O)c1cc(C)nc(C2CCN(C)CC2)n1	102.6
CC1(C(=O)N2CCOCC2)CN(Cc2ncc[nH]2)CCO1 (centres undefined)	90.74
Cc1cc(C)c(CNC(=O)N2CCCC2C(N)=O)c(=O)[nH]1 (centres undefined)	4.239
CN(C)S(=O)(=O)c1ccc(CN2CCC(c3ccccc3)C2)o1 (centres undefined)	-9.641
CNC(=O)c1ccc(CN2CCC(N(C)Cc3noc(C)n3)C2)cc1 (centres undefined)	12.29
Cc1cc(N2CCC(Cc3ncccn3)C2)ncn1 (centres undefined)	90.07
COCC(O)CN1CCC(NC(=O)c2ccccc2Cl)CC1 (centres undefined)	-8.699
COCCC(=O)N1CCC2(CN(Cc3cccc(F)c3)C2)C1	-10.24
CCn1c(CN2CCC(O)(c3ccc4c(c3)OCO4)CC2)cnc1SC.O=C(O)CC(O)(CC(=O)O)C(=O)O	113.8

Compound	Percent Effect [%]
CCc1nc(C2CCCN(C(=O)c3ccc4c(c3)nnn4C)C2)no1 (centres undefined)	5.742
NCC(=O)N1CCCC(O)(CN2CCN(c3ccccc3)CC2)CC1 (centres undefined)	149.6
COC1CCCN(C(=O)NCC(C)(C)SC)C1 (centres undefined)	-6.562
O=C(NCc1cc[nH]n1)N1CCCC(N2CCCC2)C1 (centres undefined)	111.7
Cn1ccnc1CN1CCN(CC(O)c2ccc(F)c(F)c2)CC1 (centres undefined)	-1.464
COc1ccc(-c2nc(CCNCc3ccncc3)co2)cc1	89.2
O=C(O)C(F)(F)F.O=C(O)C(F)(F)F.c1cnc(N2CCCC3(CN(CC4CCOCC4)CCO3)C2)cn1 (centres undefined)	-4.594
O=C(NCCN1CCOCC1)Nc1cc(F)ccc1-n1cccn1	-8.933
Cc1ccc(CC(=O)NCC(O)c2cccc(C(F)(F)F)c2)cn1 (centres undefined)	-12.46
COCC1CN(CC2CC2)Cc2nn(C)cc21.O=C(O)C(F)(F)F (centres undefined)	-11.2
COc1cccc(CN2CCN(c3ccc4nncn4n3)C(C)C2)c1 (centres undefined)	-8.631
CCN(Cc1noc(CC(C)C)n1)Cc1ncccc1C(=O)O	0.41
O=C(CNc1cc(F)ccc1OCC1CCCO1)N1CCOCC1 (centres undefined)	97.1
COC1CCN(CCNC(=O)C2CCCCC2)CC1	-3.467
Cc1cc(C)c(C(=O)N2CCOCC2c2c(C)nn(C)c2C)o1 (centres undefined)	101
CC(C)c1nc(CN(C)C(=O)CNS(=O)(=O)c2cccs2)no1	-26.42
COCC(=O)NC1CCCN(c2ccc(C)cc2)C1=O (centres undefined)	11.31
Cc1cc(CC(=O)N(C)Cc2cccc(OC(C)C)c2)n[nH]1	0.9226
Cn1cc(N2CCC(NC(=O)c3ccccc3Cl)C2=O)cn1 (centres undefined)	-3.21
CC(C)(O)CN1CCN(C(=O)COC2CCCCC2)CC1	-14.17
CC1CN(c2ccc(C#N)cn2)CCN1c1ccc2nncn2n1 (centres undefined)	-4.12
COCCn1cc(NC(=O)NCC(C)N2CCOCC2)cn1 (centres undefined)	-7.646
CN1CCC(c2nnc(CN3CCC(O)CC3)n2C)CC1	-6.188

Compound	Percent Effect [%]
N#CCCn1nc(C(F)(F)F)c2c1CCC2	109.3
CC1N(c2cnn(C)c2)C(=O)COC12CCN(CC1CC1)CC2.O=C(O)C(F)(F)F (centres undefined)	102.9
O=C(CC1CC1)N1CCC2(COCc3cnc(-c4ccccc4)nc32)C1 (centres undefined)	-2.156
CCc1noc(C(C)N2CCOCC2)n1 (centres undefined)	1.305
Cc1nc(CN2CCCC(Cn3cc(CCO)nn3)C2)c2ccccn12 (centres undefined)	-4.112
c1cc(CNCCC2CCCO2)ccn1 (centres undefined)	-4.656
COc1ccc(CN(C)[C@@H]2CN(C(=O)c3cccs3)C[C@H]2O)cc1	-2.392
O=C(c1cccnc1SCc1ccccc1)N1CCOCC1	174.3
Cc1ccc(CN2CCCC3(CCCCN3S(C)(=O)=O)C2)s1.O=C(O)C(F)(F)F (centres undefined)	-28.3
COc1ccccc1C(O)Cn1cc(C(=O)NCC2CC2)nn1 (centres undefined)	-12.95
CN(Cc1ccccc1)C(=O)c1nc(S(C)(=O)=O)n2ccccc12	-0.6664
CC(O)CN(C)C(=O)CCNC(=O)OC(C)(C)C (centres undefined)	96.59
CCN(C)C1COC2(CCN(C(=O)c3ccc(Cl)cc3)CC2)C1.O=C(O)C(F)(F)F (centres undefined)	-12.32
CCOc1ncccc1CNC(=O)CN1CCCCCC1=O	-62.17
O=C(N[C@H]1CN(C2CCOCC2)C[C@@H]1C1CC1)c1cc(O)no1	17.55
Cc1nc(C)c(C)c(NCCSCc2[nH]cnc2C)n1	-16.36
Cc1cccc(-c2nnc(C(C)NCCn3cc(C)cn3)o2)c1 (centres undefined)	-10.86
CSc1cc2c(cc1NC(=O)NCC(C)(C)C(N)=O)OCCO2	-12.99
CC1=N[C@@]2(CC[C@@H]3CN(CC(C)C)C[C@@H]32)C(=O)N1CC(C)C.O=C(O)C(F)(F)F	10.27
Cc1nn(C)c(C)c1C1CCCN1Cc1nnc(C2CC2)n1C (centres undefined)	-7.496
Cc1ccccc1C(C)NC(=O)c1ccc(=O)n(C)c1 (centres undefined)	28.6
Cn1cc(CN2CCCC(Cn3cc(CCCO)nn3)C2)cn1 (centres undefined)	-7.109
CN(C)C(=O)c1cccnc1SCc1ccccc1Cl	128.1
